Measurements published in PubChem BioAssay AID1275 (Emory University Molecular Libraries Screening Center, 2008).
In all, about 1,000 compounds went through this assay and about 160 (16%) were called active. How the calls were made is not given here. The list shows a part of the results.

Target: Neutrophil cytosol factor 1 (Homo sapiens) (UniProt P14598)
Test: blockers of ligand binding to p47phox – biochemical, NADPH oxidase regulatory subunit, fluorescence polarization, dose response (AID 1275)
Details: at 12.5 µM

Neutrophil cytosol factor 1 (Homo sapiens), sequence (P14598 whole entry, looked up): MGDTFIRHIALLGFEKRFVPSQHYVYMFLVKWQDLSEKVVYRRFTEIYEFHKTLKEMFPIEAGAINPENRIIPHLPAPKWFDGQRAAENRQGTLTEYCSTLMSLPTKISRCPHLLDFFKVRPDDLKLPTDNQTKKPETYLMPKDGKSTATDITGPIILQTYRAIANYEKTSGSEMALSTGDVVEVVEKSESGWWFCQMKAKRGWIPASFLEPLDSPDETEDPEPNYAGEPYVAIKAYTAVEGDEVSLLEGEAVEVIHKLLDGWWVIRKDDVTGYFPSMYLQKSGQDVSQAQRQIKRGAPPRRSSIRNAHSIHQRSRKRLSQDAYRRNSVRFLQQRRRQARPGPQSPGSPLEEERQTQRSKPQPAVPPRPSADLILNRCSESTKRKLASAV

Percent of control, lower = inhibition, active:
N#CC(C#N)=C1C=C2C=C(N3CCCCC3)CCC2CC1 (stereo unspecified) 107, Cc1ccc(-n2c(C)cc(C3N=C(N)Nc4nc5ccccc5n43)c2C)c(C)c1 (stereo unspecified) 66.2, CCN1CCN(Cc2ccc(NC(=O)c3ccc(C)c(NC(=O)c4c[nH]c5cc(C(F)(F)F)ccc5c4=O)c3)cc2C(F)(F)F)CC1 53.8, CN(C)c1ccc(/C=C/C(=O)c2cc(Cl)ccc2O)cc1 50.8, Cc1ccc2cc3c(N)c4c(C)ccc(C)c4nc3nc2c1 51.8, CN(C)c1ccc(/C=C(\C#N)C(=O)c2ccccc2)cc1 69.6
